Laboratory results: the supplement of paper PMC10849652
The full data set covers some 7,900 targets. This sample favours those with a hit. About 0.6% of all pairs of compound and target were hits.

Assays:
Assay in all cases: log2 fold change, soluble protein after heating vs DMSO (PISA); higher = thermal stabilisation; K562 cells, 10 uM, 30 min; active = over 0.2 and 3.5 SD of the protein, either way, in both replicates (recomputed)
[1] = compound: COC1=CC=C(C=C1)CN2C=CC3=C2C=C(C=C3)C(=O)NO
Summary of the method: (§1)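 Thermal stability values are relative to control samples and come from duplicates. They are expressed as log2 fold changes. For measurement, K562 cells (2×10^6 cells/mL) received 10 μM compound for 30 min, and aliquots were heated for 3 min over 48°C-58°C, pooled, and extracted at 4°C in PBS with 0.5% NP-40. Soluble protein, the supernatant after 21,000xg for 90 min, was quantified by TMTpro 16plex LC-MS/MS with equalised channel sums.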

[2] = compound: CON(C)C(=O)N1N=C(c2cc(F)ccc2F)S[C@@]1(CCCN)c1ccccc1 [filanesib]
Summary of the method: as §1

[3] = compound: CO[C@H]1C[C@@H]2CC[C@@H](C)[C@@](O)(O2)C(=O)C(=O)N2CCCC[C@H]2C(=O)O[C@H]([C@H](C)C[C@@H]2CC[C@H](n3cnnn3)[C@H](OC)C2)CC(=O)[C@H](C)/C=C(\C)[C@@H](O)[C@@H](OC)C(=O)[C@H](C)C[C@H](C)/C=C/C=C/C=C/1C [zotarolimus]
Summary of the method: as §1

[4] = compound: COc1cc(C(=O)O)ccc1NC(=O)[C@@H]1N[C@@H](CC(C)(C)C)[C@](C#N)(c2ccc(Cl)cc2F)[C@H]1c1cccc(Cl)c1F [idasanutlin]
Summary of the method: as §1

[5] = compound: COc1cc(Nc2ncc3c(n2)-c2ccc(Cl)cc2C(c2c(F)cccc2OC)=NC3)ccc1C(=O)O [alisertib]
Summary of the method: as §1

[6] = compound: COc1cc2nc(-c3cc(F)ccc3O)nc(N[C@@H]3CNC[C@H]3C(C)(C)O)c2cc1OC
Summary of the method: as §1

[7] = compound: COc1cc2ncnc(Nc3ccc(F)c(Cl)c3)c2cc1OCCCN1CCOCC1 [gefitinib]
Summary of the method: as §1

[8] = compound: COc1cccc2cc(-c3nc([C@H]4CC[C@H](C(=O)O)CC4)n4ncnc(N)c34)[nH]c12
Summary of the method: as §1

[9] = compound: CS(=O)(=O)CCNCc1ccc(-c2ccc3ncnc(Nc4ccc(OCc5cccc(F)c5)c(Cl)c4)c3c2)o1 [lapatinib]
Summary of the method: as §1

[10] = compound: CS(=O)(=O)c1ccc(-c2cnc(N)c(C(=O)Nc3ccccc3)n2)cc1
Summary of the method: as §1

[11] = compound: C[C@@H](Oc1cc(-c2cnn(C3CCNCC3)c2)cnc1N)c1c(Cl)ccc(F)c1Cl [crizotinib]
Summary of the method: as §1

[12] = compound: C[C@@H]1COCCN1C2=NC(=NC(=C2)C3(CC3)S(=O)(=O)C)C4=C5C=CNC5=CC=C4
Summary of the method: as §1

[13] = compound: C[C@H](C1=CC=C(C=C1)C(=O)NC2=C3C=CNC3=NC=C2)N
Summary of the method: as §1

[14] = compound: C[C@H](Nc1ncnc2nc[nH]c12)c1cc2cccc(Cl)c2c(=O)n1-c1ccccc1 [duvelisib]
Summary of the method: as §1

[15] = compound: Cc1cc(Nc2cc(N3CCN(C)CC3)nc(Sc3ccc(NC(=O)C4CC4)cc3)n2)n[nH]1 [tozasertib]
Summary of the method: as §1

[16] = compound: Cc1cc(SCc2sc(-c3ccc(C(F)(F)F)cc3)nc2C)ccc1OCC(=O)O
Summary of the method: as §1

[17] = compound: Cc1ccc(-n2nc(C(C)(C)C)cc2NC(=O)Nc2ccc(OCCN3CCOCC3)c3ccccc23)cc1 [doramapimod]
Summary of the method: as §1

[18] = compound: Cc1ccc(C(=O)N(CCCN)[C@@H](c2nc3cc(Cl)ccc3c(=O)n2Cc2ccccc2)C(C)C)cc1 [ispinesib]
Summary of the method: as §1

[19] = compound: CS(=O)(=O)N1CCN(Cc2cc3nc(-c4cccc5[nH]ncc45)nc(N4CCOCC4)c3s2)CC1 [pictilisib]
Summary of the method: as §1

[20] = compound: Cc1cc(Nc2cc(CN3CCOCC3)c3nc(C)c(Cc4ccc(Cl)cc4F)n3n2)n[nH]1 [gandotinib]
Summary of the method: as §1

Measured: log2 fold change

NAA11 (UniProt Q9BSU3)
inactive: [1] 0.077 | [2] -0.026 | [3] -0.022 | [4] 0.037 | [5] -0.066 | [6] 0.13 | [7] 0.037 | [8] 0.116 | [9] -0.085 | [10] 0.027 | [11] -0.065 | [12] 0.006 | [13] 0.086 | [14] -0.015 | [15] 0.007 | [16] 0.114 | [17] -0.037 | [18] -0.009

NDFIP1 (UniProt Q9BT67)
Sequence of UniProt Q9BT67 (Q9BT67 whole entry, looked up): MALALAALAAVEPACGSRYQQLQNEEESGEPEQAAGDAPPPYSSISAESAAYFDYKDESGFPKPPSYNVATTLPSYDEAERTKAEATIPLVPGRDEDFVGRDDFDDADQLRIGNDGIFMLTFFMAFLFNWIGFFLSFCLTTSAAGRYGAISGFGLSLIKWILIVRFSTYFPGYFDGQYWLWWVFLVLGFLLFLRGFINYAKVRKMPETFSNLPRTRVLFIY
inactive: [1] 0.051 | [2] -0.134 | [3] 0.106 | [4] -0.034 | [5] -0.105 | [7] -0.155 | [8] -0.14 | [19] 0.228 | [10] 0.349 | [11] -0.004 | [12] 0.045 | [13] -0.167 | [14] 0.039 | [20] 0.052 | [15] 0.046 | [16] 0.08 | [17] -0.068 | [18] 0.015

NDUFB1 (UniProt O75438)
Sequence of UniProt O75438 (O75438 whole entry, looked up): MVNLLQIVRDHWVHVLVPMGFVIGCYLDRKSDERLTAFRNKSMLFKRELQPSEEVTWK
inactive: [1] 0.031 | [2] -0.029 | [3] -0.055 | [4] 0.029 | [5] -0.062 | [6] -0.08 | [7] 0.083 | [8] 0.076 | [9] -0.028 | [19] -0.196 | [10] 0.06 | [11] 0.019 | [12] 0.105 | [13] 0.044 | [20] -0.27 | [15] 0.001 | [17] -0.044

P4HA2 (UniProt O15460)
Sequence of UniProt O15460 (O15460 whole entry, looked up): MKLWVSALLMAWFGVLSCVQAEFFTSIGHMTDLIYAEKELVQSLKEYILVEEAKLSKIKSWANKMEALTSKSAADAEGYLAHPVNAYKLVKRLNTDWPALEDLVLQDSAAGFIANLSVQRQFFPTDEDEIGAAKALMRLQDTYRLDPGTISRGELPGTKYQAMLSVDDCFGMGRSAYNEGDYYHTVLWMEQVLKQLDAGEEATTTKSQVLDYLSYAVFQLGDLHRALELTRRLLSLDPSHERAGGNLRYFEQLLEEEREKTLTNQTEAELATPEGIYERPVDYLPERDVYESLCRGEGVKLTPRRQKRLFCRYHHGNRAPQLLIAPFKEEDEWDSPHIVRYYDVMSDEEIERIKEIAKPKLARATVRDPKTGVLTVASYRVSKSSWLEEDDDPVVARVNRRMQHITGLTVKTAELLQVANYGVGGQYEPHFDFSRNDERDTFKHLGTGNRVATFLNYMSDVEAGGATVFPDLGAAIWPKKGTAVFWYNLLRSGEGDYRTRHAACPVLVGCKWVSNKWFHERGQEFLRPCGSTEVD
active: [12] -0.627
inactive: [1] -0.109 | [2] 0.078 | [3] 0.026 | [5] 0.011 | [6] -0.139 | [7] 0.006 | [8] -0.11 | [9] 0.075 | [19] -0.003 | [10] 0.079 | [11] 0.023 | [13] 0.178 | [14] 0.037 | [20] 0.021 | [15] -0.005 | [16] 0.053 | [17] 0.069 | [18] -0.088

NUMBL (UniProt Q9Y6R0)
inactive: [1] -0.079 | [2] 0.128 | [3] -0.012 | [4] -0.061 | [5] -0.168 | [6] 0.005 | [7] 0.036 | [8] -0.149 | [9] 0.012 | [19] -0.022 | [10] 0.13 | [11] -0.021 | [12] 0.056 | [13] 0.044 | [14] 0.07 | [20] -0.025 | [16] 0.108 | [17] 0.109 | [18] -0.187

MSL1 (UniProt Q68DK7)
inactive: [1] -0.163 | [2] -0.013 | [4] -0.113 | [5] -0.081 | [6] 0.275 | [7] 0.04 | [8] -0.012 | [9] -0.117 | [19] 0.197 | [10] 0.092 | [11] 0 | [12] 0.049 | [14] 0.195 | [20] 0.31 | [16] -0.162 | [17] -0.054 | [18] -0.078

MYH16 (UniProt Q9H6N6)
inactive: [2] -0.263 | [3] -0.118 | [4] -0.066 | [5] 0.163 | [6] -0.052 | [7] -0.03 | [8] -0.031 | [9] 0.204 | [19] -0.448 | [10] -0.33 | [11] -0.097 | [13] -0.012 | [20] -0.279 | [15] -0.027 | [17] 0.399
active: [1] 0.886

NPM3 (UniProt O75607)
inactive: [1] 0.123 | [2] 0.116 | [3] 0.104 | [4] 0.258 | [5] -0.205 | [6] 0.006 | [7] -0.011 | [8] -0.069 | [9] -0.003 | [19] -0.025 | [10] -0.125 | [11] 0.001 | [13] -0.043 | [14] 0.022 | [20] 0.109 | [15] -0.034 | [16] -0.011 | [17] 0.024 | [18] 0.022

MLST8 (UniProt Q9BVC4)
Sequence of UniProt Q9BVC4 (Q9BVC4 whole entry, looked up): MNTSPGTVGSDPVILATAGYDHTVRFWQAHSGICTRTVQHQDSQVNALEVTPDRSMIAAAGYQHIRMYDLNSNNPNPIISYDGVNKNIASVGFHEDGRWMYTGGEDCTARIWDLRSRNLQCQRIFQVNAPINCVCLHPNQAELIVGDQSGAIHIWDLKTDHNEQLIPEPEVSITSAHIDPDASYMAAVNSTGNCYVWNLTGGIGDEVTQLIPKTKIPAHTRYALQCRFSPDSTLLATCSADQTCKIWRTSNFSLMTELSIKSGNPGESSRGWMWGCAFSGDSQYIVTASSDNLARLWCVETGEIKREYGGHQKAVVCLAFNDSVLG
inactive: [1] 0.1 | [2] -0.206 | [3] -0.12 | [4] -0.154 | [5] 0.019 | [6] 0.055 | [7] -0.041 | [8] -0.081 | [9] -0.039 | [10] -0.07 | [11] -0.12 | [12] 0.014 | [13] 0.089 | [14] 0.067 | [15] 0.006 | [16] 0.079 | [17] 0.042

MINK1 (UniProt Q8N4C8)
Sequence of UniProt Q8N4C8 (Q8N4C8 whole entry, looked up): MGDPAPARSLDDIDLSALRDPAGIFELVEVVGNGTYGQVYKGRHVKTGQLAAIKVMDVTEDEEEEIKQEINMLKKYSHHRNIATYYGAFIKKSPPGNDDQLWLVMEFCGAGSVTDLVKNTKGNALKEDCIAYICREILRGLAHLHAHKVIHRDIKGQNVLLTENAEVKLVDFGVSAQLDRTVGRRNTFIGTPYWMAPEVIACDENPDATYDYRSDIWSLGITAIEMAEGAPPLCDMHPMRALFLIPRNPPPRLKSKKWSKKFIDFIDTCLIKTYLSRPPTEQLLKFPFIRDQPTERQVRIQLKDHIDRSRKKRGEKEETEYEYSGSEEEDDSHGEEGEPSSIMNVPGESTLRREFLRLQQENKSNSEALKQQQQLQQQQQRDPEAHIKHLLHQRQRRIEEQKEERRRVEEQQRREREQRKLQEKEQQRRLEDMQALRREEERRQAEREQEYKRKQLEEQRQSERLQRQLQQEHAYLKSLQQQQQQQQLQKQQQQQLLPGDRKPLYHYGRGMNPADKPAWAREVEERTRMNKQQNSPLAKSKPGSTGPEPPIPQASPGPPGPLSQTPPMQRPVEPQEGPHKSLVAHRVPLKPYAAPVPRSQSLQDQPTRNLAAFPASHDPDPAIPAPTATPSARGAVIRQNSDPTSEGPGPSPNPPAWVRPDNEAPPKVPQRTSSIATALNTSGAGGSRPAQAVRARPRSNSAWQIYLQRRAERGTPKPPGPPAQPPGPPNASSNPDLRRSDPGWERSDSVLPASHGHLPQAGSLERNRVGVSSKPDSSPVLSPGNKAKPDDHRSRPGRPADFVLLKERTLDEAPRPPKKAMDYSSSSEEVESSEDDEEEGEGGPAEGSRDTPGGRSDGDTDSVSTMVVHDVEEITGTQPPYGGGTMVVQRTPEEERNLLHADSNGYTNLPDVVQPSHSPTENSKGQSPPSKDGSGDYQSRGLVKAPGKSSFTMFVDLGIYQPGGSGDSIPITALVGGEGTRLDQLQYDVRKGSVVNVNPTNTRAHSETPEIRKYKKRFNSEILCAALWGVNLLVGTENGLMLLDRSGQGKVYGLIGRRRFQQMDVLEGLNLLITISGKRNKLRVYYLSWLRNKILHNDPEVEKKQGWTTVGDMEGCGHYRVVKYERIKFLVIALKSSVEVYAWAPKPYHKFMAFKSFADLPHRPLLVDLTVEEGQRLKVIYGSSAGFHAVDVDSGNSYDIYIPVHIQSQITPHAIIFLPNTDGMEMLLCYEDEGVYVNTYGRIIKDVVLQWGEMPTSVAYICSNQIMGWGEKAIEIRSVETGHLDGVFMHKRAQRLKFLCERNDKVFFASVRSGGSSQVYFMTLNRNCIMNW
inactive: [1] -0.054 | [2] -0.003 | [3] 0.014 | [4] 0.013 | [5] -0.042 | [6] -0.064 | [8] 0.024 | [9] 0.024 | [19] -0.019 | [10] 0.032 | [11] -0.207 | [12] -0.038 | [13] -0.067 | [14] 0.022 | [20] -0.024 | [15] -0.149 | [16] 0.073 | [17] -0.035 | [18] -0.032

ORC5 (UniProt O43913)
Sequence of UniProt O43913 (O43913 whole entry, looked up): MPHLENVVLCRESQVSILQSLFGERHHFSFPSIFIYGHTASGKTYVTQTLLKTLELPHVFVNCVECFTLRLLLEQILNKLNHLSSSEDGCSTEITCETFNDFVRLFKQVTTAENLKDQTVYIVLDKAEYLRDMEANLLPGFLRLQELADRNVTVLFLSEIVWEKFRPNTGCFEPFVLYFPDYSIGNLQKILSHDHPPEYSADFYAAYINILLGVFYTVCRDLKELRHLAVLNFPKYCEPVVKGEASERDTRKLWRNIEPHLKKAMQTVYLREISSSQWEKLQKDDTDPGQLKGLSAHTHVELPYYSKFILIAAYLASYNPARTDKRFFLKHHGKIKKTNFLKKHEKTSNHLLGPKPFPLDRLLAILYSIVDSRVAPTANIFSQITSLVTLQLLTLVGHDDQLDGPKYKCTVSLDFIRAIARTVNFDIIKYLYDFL
inactive: [1] 0.016 | [2] 0.104 | [3] 0.028 | [4] -0.013 | [5] 0.125 | [6] 0.07 | [7] 0.088 | [8] 0.018 | [9] 0.062 | [19] 0.012 | [10] 0.166 | [13] 0.008 | [14] 0.074 | [20] -0.226 | [15] -0.007 | [16] 0.135 | [17] -0.104 | [18] -0.152
active: [11] -0.766

NCK1 (UniProt P16333)
inactive: [1] 0.049 | [2] -0.054 | [3] 0.13 | [4] -0.001 | [5] -0.127 | [6] -0.165 | [7] 0.002 | [8] -0.024 | [9] -0.066 | [10] -0.077 | [11] -0.449 | [12] 0.171 | [13] 0.162 | [14] -0.135 | [15] 0.061 | [16] 0.076 | [17] -0.008 | [18] -0.173

NKTR (UniProt P30414)
Sequence of UniProt P30414 (P30414 whole entry, looked up): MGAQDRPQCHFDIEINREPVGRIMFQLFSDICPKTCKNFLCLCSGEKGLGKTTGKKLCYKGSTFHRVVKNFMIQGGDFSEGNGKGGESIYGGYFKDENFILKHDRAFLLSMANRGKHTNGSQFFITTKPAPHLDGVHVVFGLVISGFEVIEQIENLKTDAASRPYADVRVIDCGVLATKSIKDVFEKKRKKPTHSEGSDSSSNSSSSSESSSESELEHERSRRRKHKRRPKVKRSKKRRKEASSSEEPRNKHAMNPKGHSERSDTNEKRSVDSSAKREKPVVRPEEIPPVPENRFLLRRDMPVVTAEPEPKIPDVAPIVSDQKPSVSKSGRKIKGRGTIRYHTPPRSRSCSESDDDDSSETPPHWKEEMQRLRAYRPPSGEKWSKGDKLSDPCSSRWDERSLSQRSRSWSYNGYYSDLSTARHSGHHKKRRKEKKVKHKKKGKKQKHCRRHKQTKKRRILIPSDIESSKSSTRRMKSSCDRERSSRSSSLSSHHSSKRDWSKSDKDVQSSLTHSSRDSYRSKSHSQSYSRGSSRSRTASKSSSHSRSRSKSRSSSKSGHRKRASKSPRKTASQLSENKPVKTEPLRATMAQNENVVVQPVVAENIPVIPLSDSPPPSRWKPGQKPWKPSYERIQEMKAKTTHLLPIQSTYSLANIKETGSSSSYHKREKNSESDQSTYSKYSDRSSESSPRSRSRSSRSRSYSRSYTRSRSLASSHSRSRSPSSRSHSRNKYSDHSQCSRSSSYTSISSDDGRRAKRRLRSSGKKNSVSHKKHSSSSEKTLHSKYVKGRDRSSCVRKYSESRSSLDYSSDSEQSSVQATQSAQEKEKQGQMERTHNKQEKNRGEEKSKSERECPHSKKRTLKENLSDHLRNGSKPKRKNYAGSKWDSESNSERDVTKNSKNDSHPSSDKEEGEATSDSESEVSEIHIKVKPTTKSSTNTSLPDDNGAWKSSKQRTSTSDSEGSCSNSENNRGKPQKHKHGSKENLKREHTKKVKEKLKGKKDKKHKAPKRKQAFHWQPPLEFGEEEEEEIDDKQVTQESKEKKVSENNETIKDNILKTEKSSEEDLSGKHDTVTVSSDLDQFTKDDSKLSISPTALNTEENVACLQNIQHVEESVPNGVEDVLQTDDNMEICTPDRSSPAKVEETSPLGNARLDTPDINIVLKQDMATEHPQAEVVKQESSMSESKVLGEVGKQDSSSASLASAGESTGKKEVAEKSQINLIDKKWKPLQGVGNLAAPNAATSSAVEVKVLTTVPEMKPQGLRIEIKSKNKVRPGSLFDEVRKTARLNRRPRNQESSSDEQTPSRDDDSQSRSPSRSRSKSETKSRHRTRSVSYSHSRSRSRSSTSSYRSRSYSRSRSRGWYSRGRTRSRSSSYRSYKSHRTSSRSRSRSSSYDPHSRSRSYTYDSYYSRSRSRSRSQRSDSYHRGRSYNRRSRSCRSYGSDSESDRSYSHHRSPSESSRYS
inactive: [5] 0.064 | [6] 0.295 | [8] 0.109 | [9] -0.173

NMU (UniProt P48645)
Sequence of UniProt P48645 (P48645 whole entry, looked up): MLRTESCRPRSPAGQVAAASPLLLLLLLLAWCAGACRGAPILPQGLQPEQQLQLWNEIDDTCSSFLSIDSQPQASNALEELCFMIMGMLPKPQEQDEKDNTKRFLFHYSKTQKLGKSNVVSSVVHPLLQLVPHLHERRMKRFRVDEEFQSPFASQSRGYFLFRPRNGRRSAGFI
inactive: [1] 0.259 | [3] -0.018 | [4] 0.057 | [6] -0.156 | [7] 0.162 | [9] -0.047 | [19] -0.3 | [11] 0.025 | [12] -0.445 | [13] -0.026 | [14] -0.001 | [20] -0.159 | [15] -0.092 | [16] 0.127 | [17] -0.04 | [18] -0.186

NUDT6 (UniProt P53370)
Sequence of UniProt P53370 (P53370 whole entry, looked up): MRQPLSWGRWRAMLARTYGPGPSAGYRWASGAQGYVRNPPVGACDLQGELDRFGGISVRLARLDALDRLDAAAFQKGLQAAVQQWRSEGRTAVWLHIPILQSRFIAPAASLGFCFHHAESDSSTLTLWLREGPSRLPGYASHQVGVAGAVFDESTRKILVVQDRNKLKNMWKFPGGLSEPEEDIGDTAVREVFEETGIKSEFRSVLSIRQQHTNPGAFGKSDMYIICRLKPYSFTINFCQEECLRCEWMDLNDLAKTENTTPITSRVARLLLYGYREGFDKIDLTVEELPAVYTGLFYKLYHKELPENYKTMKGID
inactive: [1] 0.017 | [3] -0.173 | [5] 0.012 | [6] 0.175 | [7] -0.025 | [8] -0.084 | [9] -0.017 | [11] 0.069 | [12] 0.122 | [13] 0.6 | [14] 0.019 | [15] -0.036 | [16] -0.094 | [17] -0.127 | [18] -0.097

NIPSNAP2 (UniProt C9J7B1)
inactive: [2] 0.05 | [4] -0.38 | [5] -0.041 | [8] -0.047 | [10] 0

MYSM1 (UniProt Q5VVJ2)
inactive: [1] -0.063 | [2] -0.007 | [10] 0.067 | [11] -0.091 | [17] -0.045 | [18] 0.128

MORC2 (UniProt Q9Y6X9)
inactive: [1] 0.195 | [4] -0.018 | [5] -0.012 | [6] 0.134 | [8] -0.013 | [9] -0.118 | [11] 0.027 | [12] 0.065 | [17] -0.042

NEU3 isoform 2 (UniProt Q9UQ49)
inactive: [2] -0.286 | [6] 0.301 | [9] -0.126 | [10] 0.062

MYO19 (UniProt Q96H55)
active: [19] 0.567
inactive: [1] -0.083 | [3] 0.071 | [4] -0.116 | [6] 0.081 | [7] 0.024 | [9] 0.276 | [11] 0.047 | [12] -0.215 | [13] 0.491 | [14] -0.07 | [20] -0.081 | [16] 0.158 | [17] 0.066 | [18] -0.065

NCBP2AS2 (UniProt Q69YL0)
Sequence of UniProt Q69YL0 (Q69YL0 whole entry, looked up): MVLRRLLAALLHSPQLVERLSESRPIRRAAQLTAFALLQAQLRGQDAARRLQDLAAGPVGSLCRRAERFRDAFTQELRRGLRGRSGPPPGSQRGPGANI
active: [6] -0.42 | [18] -0.48
inactive: [2] -0.09 | [3] -0.051 | [4] -0.023 | [5] -0.058 | [7] -0.137 | [8] 0.044 | [9] -0.093 | [19] 0.033 | [10] -0.092 | [13] -0.027 | [14] 0.037 | [20] -0.064 | [15] -0.034 | [16] 0.044

NDUFA7 (UniProt M0R0N0)
inactive: [2] -0.042 | [10] 0.095
